Reference: PubChem BioAssay AID1878 (Sanford-Burnham Center for Chemical Genomics, 2009)
The campaign covered roughly 1,000 compounds. About 200 (20%) were called active. No stated cut-off is given here; in the data, active means inhibition above about 55%; inactive means the rest. Only a sample is shown. Measured potencies and affinities stand elsewhere.

Target: Dual specificity protein phosphatase 3 (Homo sapiens) (UniProt P51452)
Experiment: VHR1 phosphatase inhibitors, biochemical (AID 1878)
Conditions: recombinant VHR phosphatase, fluorogenic substrate; at 13.3 µM; stronger effect = higher value

Dual specificity protein phosphatase 3 (Homo sapiens), sequence (P51452 whole entry, looked up): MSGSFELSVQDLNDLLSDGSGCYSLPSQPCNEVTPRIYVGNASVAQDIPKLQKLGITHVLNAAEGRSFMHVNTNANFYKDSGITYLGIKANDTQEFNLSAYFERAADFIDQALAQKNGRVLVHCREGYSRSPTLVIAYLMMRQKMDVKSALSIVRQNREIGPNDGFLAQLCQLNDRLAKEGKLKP

Structure (SMILES) | inhibition
O=C(c1cccc([N+](=O)[O-])c1)c1ccc2c(c1)C(=O)N(c1c[nH]c(=O)[nH]c1=O)C2=O | -0.9% (inactive)
Cc1ccc(NC(=O)Nc2nnc(-c3ccncc3)s2)cc1C | 94.2% (active)
CCn1c(SCC(=O)N2CCOCC2)nc2c(c1=O)SC(C)C2 (stereo not drawn) | -2.5% (inactive)
O=C(Nc1ccc(N2CCCCC2)cc1)c1ccc([N+](=O)[O-])o1 | 14.3% (inactive)
O=C(NC(=O)c1ccccc1)Nc1ccccc1 | 2.5% (inactive)
CC1CC(C)CN(CCCNC(=O)c2ccc(CNS(=O)(=O)c3ccc(F)cc3)cc2)C1 (stereo not drawn) | 2.4% (inactive)
CC(C)C(=O)N1CCC(n2nccc2NC(=O)CCc2ccccc2)CC1 | -2.1% (inactive)
CCOc1cc(C2Nc3ccccc3NC3=C2C(=O)CC(C)(C)C3)ccc1OC(C)=O (stereo not drawn) | -4.7% (inactive)
N#C/C(=C\c1ccc(-c2ccc(C(=O)O)cc2)o1)C(=O)Nc1ccc(F)cc1 | 82.2% (active)
Cn1nnc2cc(C(=O)Nc3ccccc3F)ccc21 | -4.2% (inactive)
CCN(CC)CCCNC(=O)c1ccc(C)c(NC(=O)C2=C(C)OCCS2)c1 | 5.7% (inactive)
COc1ccc(/C=C/C(=O)NC(=S)Nc2cc([N+](=O)[O-])ccc2O)cc1OC | 95.7% (active)
COc1ccccc1NS(=O)(=O)c1ccc2oc(SC)nc2c1 | -3.1% (inactive)
Cn1c(SCC(=O)Nc2ccc(N3CCOCC3)cc2)nnc1-c1ccco1 | 1% (inactive)
Cc1nc2ccccc2c(=O)n1NC(=O)c1ccccc1 | -2% (inactive)
Cc1ccc(/C=N/N(C)C2=NS(=O)(=O)c3ccccc32)cc1 | 21.9% (inactive)
CC1CCN(CCCNC(=O)C2CC(=O)N(CCc3ccccc3)C2)CC1 (stereo not drawn) | -14.3% (inactive)
Cc1ccc(CSc2nnc(-c3ccco3)n2N)cc1 | 3.5% (inactive)
CN(C)CCCNC(=S)N(CCCN(C)C)Cc1cc2cc3c(cc2[nH]c1=O)OCO3 | -11.5% (inactive)
CCc1ccccc1NC(=O)C1CCCN1S(=O)(=O)c1ccc(-c2ccc(=O)[nH]n2)s1 (stereo not drawn) | -1.8% (inactive)
O=C(Nc1cccc(Cl)c1)OCCOc1ccccc1 | -0.9% (inactive)
CC(=O)/C=C\c1cn(-c2ncc(C(F)(F)F)cc2Cl)c2ccccc12 | -0.4% (inactive)

Structure (SMILES) | inhibition
CCOc1ccc(-n2c(SCC(=O)N3CCc4ccccc43)nnc2-c2c[nH]c3ccccc23)cc1 | 83.6% (active)
Cc1nc(C)c(C(=O)Nc2cccc(C)c2C)s1 | 32.5% (inactive)
CCOC(=O)C1(Cc2cccc(Cl)c2)CCCN(C(=O)c2cc(CC)on2)C1 (stereo not drawn) | -6.6% (inactive)
O=C(Nc1c(C(=O)N2CCC(N3CCCCC3)CC2)oc2ccccc12)c1ccc(F)cc1 | -2.2% (inactive)
Cc1cc(C)c(S(=O)(=O)NCC2CCC(C(=O)NCCCN3CCC(C)CC3)CC2)c(C)c1 (stereo not drawn) | -3.9% (inactive)
Cn1cc(Cl)c(C(=O)Nc2nccs2)n1 | 25.2% (inactive)
C/C(N)=C(/C#N)C(=O)COC(=O)c1cc(-c2ccc(Br)cc2)nc2ccccc12 | -2.7% (inactive)
COc1cc(CNc2ccc(N3CCOCC3)cc2)ccc1OCC(=O)NC(C)(C)C | 2.1% (inactive)
CN(C)C1(CNCC(O)c2ccccc2)CCCCC1 (stereo not drawn) | 6.5% (inactive)
CC1=C(C(=O)OC(C)C)C(c2ccccc2)NC(=O)N1C (stereo not drawn) | 6.5% (inactive)
OCCC1CCCCN1CC(O)COCc1ccc(Cl)cc1 (stereo not drawn) | -7.1% (inactive)
CCN1C(=O)N(c2ccc(C(C)=O)cc2)S(=O)(=O)c2ccccc21 | -4.4% (inactive)
CN(C(=O)CSc1cn(CC(=O)N2CCOCC2)c2ccccc12)c1ccccc1 | -6.1% (inactive)
Cc1ccccc1N1C(=O)C2ON(c3ccccc3)C(c3ccncc3)C2C1=O (stereo not drawn) | -3.4% (inactive)
COc1cc(C(C)=O)ccc1OCC(O)CN1CCN(c2ccc(F)cc2)CC1 (stereo not drawn) | -0.4% (inactive)
CCCCCc1nnc(NC(=O)Cc2ccc([N+](=O)[O-])cc2)s1 | 4.4% (inactive)
CCn1cc(C(=O)N2CCCC(N3CCN(c4cccc(C(F)(F)F)c4)CC3)C2)cn1 (stereo not drawn) | -9% (inactive)
CC(C)(C)C(=O)NN=C1CCC(c2ccccc2)CC1 (stereo not drawn) | -3.9% (inactive)
O=C(NC1CC2CCCC(C1)N2)c1ccccc1 (stereo not drawn) | -12.1% (inactive)
COc1cc(NC(=O)CN2C(=O)COc3ccc(S(=O)(=O)N4CCCCC4)cc32)cc(OC)c1 | -1.8% (inactive)
CCOC(=O)c1ccc(NC(=O)CCS(=O)(=O)Cc2ccccc2)cc1 | 11.4% (inactive)
